# ± gives the standard deviation of the averaged measurements.
# What was measured:
# Assay in all cases: relative enzymatic activity vs untreated control (fraction); higher = less inhibition
# Conditions in all cases: 100 µM; incubation time: 2 h at 37 C
# [1] = test system: DNA gyrase
# Experimental: (§1)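 In vitro enzymatic inhibition assays (ProFoldin kits) for 12 purified essential E. coli enzymes or complexes, each treated with 218 active antibacterial compounds at 100 µM for 2 h at 37°C. Read-outs were fluorescence or absorbance (phosphate detection, dye binding), converted to activity via standard curves and expressed relative to untreated DMSO controls.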
# [2] = biological target: DNA helicase (UniProt P0ACB1)
# Experimental: as §1
# [3] = biological target: DNA ligase (UniProt B1XA82)
# Experimental: as §1
# [4] = biological target: DNA polymerase (UniProt P10443)
# Experimental: as §1
# [5] = biological target: DNA primase (UniProt P0ABS7)
# Experimental: as §1
# [6] = biological target: GlmU (UniProt A7ZTU1)
# Experimental: as §1
# [7] = biological target: Guanlyate kinase (UniProt Q0TBG1)
# Experimental: as §1
# [8] = biological target: MurA (UniProt Q3YX52)
# Experimental: as §1
# [9] = biological target: T1, MurD (UniProt P14900)
# T1 sequence (whole entry): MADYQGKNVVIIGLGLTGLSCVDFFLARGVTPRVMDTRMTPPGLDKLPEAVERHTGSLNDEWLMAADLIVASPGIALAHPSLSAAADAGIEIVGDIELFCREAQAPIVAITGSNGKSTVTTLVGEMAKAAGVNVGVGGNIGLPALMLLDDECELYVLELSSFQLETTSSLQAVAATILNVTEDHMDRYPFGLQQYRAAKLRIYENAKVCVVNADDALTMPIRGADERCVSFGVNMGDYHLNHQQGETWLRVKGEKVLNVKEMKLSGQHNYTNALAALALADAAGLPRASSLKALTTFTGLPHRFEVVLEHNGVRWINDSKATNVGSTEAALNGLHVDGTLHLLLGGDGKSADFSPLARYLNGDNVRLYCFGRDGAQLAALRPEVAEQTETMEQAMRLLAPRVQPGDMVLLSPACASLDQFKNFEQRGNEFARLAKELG
# Experimental: as §1
# [10] = biological target: T2, MurF (UniProt P11880)
# T2 sequence (whole entry): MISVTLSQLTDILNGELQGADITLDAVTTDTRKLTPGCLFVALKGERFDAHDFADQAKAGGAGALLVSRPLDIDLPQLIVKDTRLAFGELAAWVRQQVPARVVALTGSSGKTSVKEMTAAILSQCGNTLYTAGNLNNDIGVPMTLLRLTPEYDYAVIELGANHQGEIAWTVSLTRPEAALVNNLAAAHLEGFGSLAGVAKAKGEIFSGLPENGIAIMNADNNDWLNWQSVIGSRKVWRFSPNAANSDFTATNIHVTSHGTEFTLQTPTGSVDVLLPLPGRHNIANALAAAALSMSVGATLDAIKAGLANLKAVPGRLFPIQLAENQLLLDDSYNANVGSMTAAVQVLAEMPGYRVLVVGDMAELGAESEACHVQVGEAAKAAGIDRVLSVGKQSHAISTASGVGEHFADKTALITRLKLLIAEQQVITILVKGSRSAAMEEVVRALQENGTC
# Experimental: as §1
# [11] = test system: RNA polymerase
# Experimental: as §1
# Chain of DNA polymerase (P10443 whole entry): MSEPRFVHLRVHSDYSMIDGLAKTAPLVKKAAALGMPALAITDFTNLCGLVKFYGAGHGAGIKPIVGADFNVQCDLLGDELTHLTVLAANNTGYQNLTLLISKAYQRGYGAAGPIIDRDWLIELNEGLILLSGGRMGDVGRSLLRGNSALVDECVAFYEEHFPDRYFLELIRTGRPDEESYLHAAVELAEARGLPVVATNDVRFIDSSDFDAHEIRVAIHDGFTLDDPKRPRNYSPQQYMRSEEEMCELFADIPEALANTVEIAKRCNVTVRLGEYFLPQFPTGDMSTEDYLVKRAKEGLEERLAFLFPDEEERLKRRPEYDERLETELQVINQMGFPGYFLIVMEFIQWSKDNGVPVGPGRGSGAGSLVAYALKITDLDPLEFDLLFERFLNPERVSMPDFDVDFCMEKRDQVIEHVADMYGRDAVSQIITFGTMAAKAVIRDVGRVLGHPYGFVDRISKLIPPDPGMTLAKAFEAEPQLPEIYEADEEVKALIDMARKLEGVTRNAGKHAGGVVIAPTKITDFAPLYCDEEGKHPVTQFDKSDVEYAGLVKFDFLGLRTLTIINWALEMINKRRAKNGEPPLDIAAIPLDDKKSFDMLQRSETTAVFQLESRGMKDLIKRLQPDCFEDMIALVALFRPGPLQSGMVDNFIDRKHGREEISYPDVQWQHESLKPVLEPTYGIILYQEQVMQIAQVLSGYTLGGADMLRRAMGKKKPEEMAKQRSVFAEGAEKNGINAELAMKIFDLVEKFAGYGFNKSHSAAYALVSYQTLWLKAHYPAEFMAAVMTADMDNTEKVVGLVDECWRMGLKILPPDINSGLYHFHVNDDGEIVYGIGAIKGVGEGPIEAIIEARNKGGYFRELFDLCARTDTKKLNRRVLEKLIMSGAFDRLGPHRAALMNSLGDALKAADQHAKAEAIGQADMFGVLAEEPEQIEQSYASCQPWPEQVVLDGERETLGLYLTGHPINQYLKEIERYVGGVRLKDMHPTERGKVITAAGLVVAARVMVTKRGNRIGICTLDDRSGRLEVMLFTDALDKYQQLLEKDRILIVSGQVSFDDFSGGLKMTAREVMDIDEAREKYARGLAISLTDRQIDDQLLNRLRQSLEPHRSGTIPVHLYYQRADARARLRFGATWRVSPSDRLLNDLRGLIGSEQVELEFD
# Chain of DNA ligase (B1XA82 whole entry): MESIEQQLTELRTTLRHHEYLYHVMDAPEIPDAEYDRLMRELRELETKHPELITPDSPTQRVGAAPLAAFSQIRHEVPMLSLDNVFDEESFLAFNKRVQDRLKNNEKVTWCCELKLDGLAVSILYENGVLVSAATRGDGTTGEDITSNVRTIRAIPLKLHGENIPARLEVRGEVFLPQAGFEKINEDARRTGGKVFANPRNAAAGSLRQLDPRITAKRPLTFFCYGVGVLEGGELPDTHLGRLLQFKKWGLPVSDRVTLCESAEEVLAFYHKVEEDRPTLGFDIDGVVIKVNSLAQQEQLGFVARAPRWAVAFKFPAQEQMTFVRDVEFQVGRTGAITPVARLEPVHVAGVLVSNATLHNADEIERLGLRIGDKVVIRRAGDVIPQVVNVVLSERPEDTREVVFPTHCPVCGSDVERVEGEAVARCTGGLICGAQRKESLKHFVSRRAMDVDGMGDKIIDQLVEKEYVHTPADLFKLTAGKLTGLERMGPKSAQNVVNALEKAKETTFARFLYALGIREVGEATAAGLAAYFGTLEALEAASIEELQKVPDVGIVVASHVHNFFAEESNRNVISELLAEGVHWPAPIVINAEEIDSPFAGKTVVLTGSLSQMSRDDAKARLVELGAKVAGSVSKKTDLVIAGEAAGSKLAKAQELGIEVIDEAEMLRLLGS
# Chain of GlmU (A7ZTU1 whole entry, looked up): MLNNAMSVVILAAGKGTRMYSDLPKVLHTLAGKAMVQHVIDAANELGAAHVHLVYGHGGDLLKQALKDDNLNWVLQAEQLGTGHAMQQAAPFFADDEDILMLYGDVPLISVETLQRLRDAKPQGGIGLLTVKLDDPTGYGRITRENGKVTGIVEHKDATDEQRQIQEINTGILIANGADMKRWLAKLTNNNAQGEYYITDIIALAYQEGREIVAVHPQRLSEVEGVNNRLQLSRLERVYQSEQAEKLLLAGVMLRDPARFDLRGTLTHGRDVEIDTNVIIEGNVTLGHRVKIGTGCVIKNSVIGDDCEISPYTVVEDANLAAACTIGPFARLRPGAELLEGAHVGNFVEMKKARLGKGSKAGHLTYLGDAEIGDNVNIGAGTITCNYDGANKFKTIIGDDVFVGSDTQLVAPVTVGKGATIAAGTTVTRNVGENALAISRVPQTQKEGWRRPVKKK
# Chain of DNA helicase (P0ACB1 whole entry): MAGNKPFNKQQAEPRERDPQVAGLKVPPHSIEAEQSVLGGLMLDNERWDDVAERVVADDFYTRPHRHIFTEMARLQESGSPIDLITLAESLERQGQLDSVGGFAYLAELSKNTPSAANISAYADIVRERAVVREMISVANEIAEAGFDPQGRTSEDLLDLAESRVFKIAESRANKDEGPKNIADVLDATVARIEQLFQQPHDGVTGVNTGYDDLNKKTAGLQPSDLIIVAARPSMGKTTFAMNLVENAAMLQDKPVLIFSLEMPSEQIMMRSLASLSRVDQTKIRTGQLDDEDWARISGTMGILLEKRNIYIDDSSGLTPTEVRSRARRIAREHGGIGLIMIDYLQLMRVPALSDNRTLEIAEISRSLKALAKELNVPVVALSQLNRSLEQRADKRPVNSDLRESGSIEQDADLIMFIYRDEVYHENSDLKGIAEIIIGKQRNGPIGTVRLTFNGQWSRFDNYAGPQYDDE
# Chain of MurA (Q3YX52 whole entry): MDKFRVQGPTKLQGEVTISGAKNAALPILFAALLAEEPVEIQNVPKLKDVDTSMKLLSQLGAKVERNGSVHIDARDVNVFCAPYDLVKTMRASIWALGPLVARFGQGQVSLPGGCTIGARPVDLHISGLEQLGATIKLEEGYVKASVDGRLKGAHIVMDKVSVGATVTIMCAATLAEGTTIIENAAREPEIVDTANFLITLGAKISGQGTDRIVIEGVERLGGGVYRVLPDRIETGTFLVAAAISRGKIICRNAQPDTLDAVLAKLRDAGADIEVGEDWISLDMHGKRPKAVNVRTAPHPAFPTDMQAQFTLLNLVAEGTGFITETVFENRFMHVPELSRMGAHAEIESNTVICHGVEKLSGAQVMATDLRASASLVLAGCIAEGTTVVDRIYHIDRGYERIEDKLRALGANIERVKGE
# Chain of Guanlyate kinase (Q0TBG1 whole entry): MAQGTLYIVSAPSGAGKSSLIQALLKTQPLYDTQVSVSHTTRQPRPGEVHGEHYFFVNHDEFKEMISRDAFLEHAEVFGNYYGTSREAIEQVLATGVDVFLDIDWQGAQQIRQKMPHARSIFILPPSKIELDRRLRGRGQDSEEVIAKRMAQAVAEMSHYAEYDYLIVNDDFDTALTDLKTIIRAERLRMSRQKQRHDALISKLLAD
# Chain of DNA primase (P0ABS7 whole entry): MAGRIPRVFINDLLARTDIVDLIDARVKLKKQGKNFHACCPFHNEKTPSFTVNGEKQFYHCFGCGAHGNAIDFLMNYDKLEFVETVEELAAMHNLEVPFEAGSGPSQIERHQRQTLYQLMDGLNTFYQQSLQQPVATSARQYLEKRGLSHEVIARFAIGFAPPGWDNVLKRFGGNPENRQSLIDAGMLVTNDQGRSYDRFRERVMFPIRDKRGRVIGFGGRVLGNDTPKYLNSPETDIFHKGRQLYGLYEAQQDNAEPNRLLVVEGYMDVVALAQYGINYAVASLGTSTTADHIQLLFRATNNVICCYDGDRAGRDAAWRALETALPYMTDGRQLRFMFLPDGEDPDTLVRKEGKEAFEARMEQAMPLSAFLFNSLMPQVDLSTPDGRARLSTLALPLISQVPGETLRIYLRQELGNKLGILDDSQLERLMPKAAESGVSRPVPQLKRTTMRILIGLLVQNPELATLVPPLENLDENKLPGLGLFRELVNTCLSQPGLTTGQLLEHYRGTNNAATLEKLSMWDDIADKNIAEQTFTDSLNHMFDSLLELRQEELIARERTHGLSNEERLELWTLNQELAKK
SMILES,relative enzymatic activity [1],relative enzymatic activity [2],relative enzymatic activity [3],relative enzymatic activity [4],relative enzymatic activity [5],relative enzymatic activity [6],relative enzymatic activity [7],relative enzymatic activity [8],relative enzymatic activity [9],relative enzymatic activity [10],relative enzymatic activity [11]
C=CC1=C(C(=O)O)N2C(=O)C(NC(=O)C(=NO)c3csc(N)n3)C2SC1 (configuration not stated),0.393 ± 0.35,0.553 ± 0.15,1.19 ± 0.35,1.06 ± 0.12,0.8619 ± 0.0016,0.976 ± 0.068,0.917 ± 0.087,0.127 ± 0.04,0.596 ± 0.39,0.968 ± 0.27,0.768 ± 0.033
CCC1OC(=O)C(C)C(=O)C(C)C(OC2OC(C)CC(N(C)C)C2O)C(C)(OC)CC(C)C(=O)C(C)C2N(CCCCn3cnc(-c4cccnc4)c3)C(=O)OC12C (configuration not stated),0.862 ± 0.39,0.396 ± 0.024,1.1 ± 0.3,1.24 ± 0.3,0.854 ± 0.012,0.9359 ± 0.0057,0.967 ± 0.099,0.668 ± 0.05,0.525 ± 0.34,0.799 ± 0.13,0.822 ± 0.037
CN(C)[C@@H]1C(=O)[C@@H](C(N)=O)C(=O)[C@@]2(O)C(=O)[C@@H]3C(=O)c4c(O)c(NC(=O)CN5CCCC5)cc(F)c4C[C@H]3C[C@@H]12,0.0486 ± 0.069,0.103 ± 0.0053,0.94816 ± 9.1e-05,1.06 ± 0.31,0.456 ± 0.15,0.9445 ± 0.0056,0.347 ± 0.035,0.63 ± 0.26,0.632 ± 0.45,0.943 ± 0.19,0.118 ± 0.028
CCCCCCCCCCCCCCCC[N+](C)(C)C,0.633 ± 0.67,0.0316 ± 0.02,0.457 ± 0.13,0.0628 ± 0.012,0.384 ± 0.054,0.198 ± 0.0053,0.644 ± 0.077,0.0456 ± 0.013,0.173 ± 0.085,0.106 ± 0.034,0.223 ± 0.0051
COc1cc(Cc2cnc(N)nc2N)cc(OC)c1OC,0.772 ± 0.45,0.617 ± 0.18,1.12 ± 0.24,1.36 ± 0.46,0.685 ± 0.15,1.009 ± 0.0036,1.01 ± 0.05,0.706 ± 0.023,0.589 ± 0.4,0.569 ± 0.81,0.887 ± 0.074
Cc1oc(=O)oc1CN1CCN(c2cc3c(cc2F)c(=O)c(C(=O)O)c2n3C(C)S2)CC1 (configuration not stated),0.0525 ± 0.074,0.431 ± 0.01,1.19 ± 0.31,1.23 ± 0.25,0.852 ± 0.0094,0.942 ± 0.024,1.12 ± 0.12,0.452 ± 0.31,0.586 ± 0.4,0.963 ± 0.18,0.842 ± 0.022
Oc1c(Cl)cc(Cl)c2cccnc12,0.515 ± 0.28,0.476 ± 0.16,1.11 ± 0.24,1.11 ± 0.21,0.637 ± 0.12,1.21 ± 0.19,0.854 ± 0.039,0.88 ± 0.26,0.642 ± 0.46,0.98 ± 0.18,0.7619 ± 0.0022
Cc1cn(C2CC(N=[N+]=[N-])C(CO)O2)c(=O)[nH]c1=O (configuration not stated),0.801 ± 0.34,0.472 ± 0.1,1.38 ± 0.076,1.3 ± 0.36,0.692 ± 0.18,1.002 ± 0.0012,0.865 ± 0.097,0.77 ± 0.043,0.573 ± 0.35,0.97 ± 0.2,0.887 ± 0.0091
COC(=O)N/N=C/c1c[n+]([O-])c2ccccc2[n+]1[O-],0.905 ± 0.076,0.651 ± 0.26,0.933 ± 0.14,1.16 ± 0.23,0.803 ± 0.018,1.012 ± 0.0043,0.591 ± 0.026,0.719 ± 0.12,0.604 ± 0.4,0.913 ± 0.27,0.789 ± 0.081
CON=C(C(=O)NC1C(=O)N2C(C(=O)O)=C(CSC(=O)c3ccco3)CSC12)c1csc(N)n1.Cl (configuration not stated),0.933 ± 0.033,0.388 ± 0.053,1.07 ± 0.033,0.476 ± 0.67,0.657 ± 0.15,0.844 ± 0.063,0.949 ± 0.12,0.0647 ± 0.013,0.551 ± 0.37,0.95 ± 0.2,0.832 ± 0.051
NCCONC(=O)[C@@H]1CC[C@@H]2CN1C(=O)N2OS(=O)(=O)O,0.796 ± 0.34,0.527 ± 0.074,1.08 ± 0.078,1.13 ± 0.22,0.762 ± 0.033,1.02 ± 0.082,1.01 ± 0.12,0.709 ± 0.27,0.562 ± 0.36,0.971 ± 0.24,0.902 ± 0.075
O=C1C=CC(=O)N1,0.511 ± 0.14,0.616 ± 0.23,0.848 ± 0.071,1 ± 0.3,0.801 ± 0.014,0.973 ± 0.066,0.814 ± 0.18,0.171 ± 0.052,0.533 ± 0.5,0.951 ± 0.22,0.83 ± 0.2
CC[C@@H]1OC(=O)[C@H](C)[C@@H](O[C@H]2C[C@@](C)(OC)[C@@H](O)[C@H](C)O2)[C@H](C)[C@@H](O[C@@H]2O[C@H](C)C[C@H](N(C)C)[C@H]2O)[C@](C)(O)C[C@@H](C)/C(=N\OCOCCOC)[C@H](C)[C@@H](O)[C@]1(C)O,0.682 ± 0.5,0.568 ± 0.081,0.8031 ± 0.0034,0.48 ± 0.67,0.8559 ± 0.0026,0.895 ± 0.076,0.922 ± 0.026,0.852 ± 0.19,0.583 ± 0.4,1.12 ± 0.015,0.884 ± 0.17
Cc1nnc(SCC2=C(C(=O)[O-])N3C(=O)C(NC(=O)Cn4cnnn4)C3SC2)s1.[Na+] (configuration not stated),1.26 ± 0.15,0.672 ± 0.26,,1.45 ± 0.57,0.707 ± 0.18,0.951 ± 0.036,1.13 ± 0.052,0.255 ± 0.063,0.612 ± 0.43,0.89 ± 0.17,0.961 ± 0.05
CCn1cc(C(=O)O)c(=O)c2cc(F)c(N3CCN(C(=S)Nc4cc(C(F)(F)F)ccc4Cl)CC3)cc21,0.0352 ± 0.05,0.303 ± 0.029,0.85 ± 0.036,0.51 ± 0.72,1.49 ± 0.75,1.03 ± 0.024,0.915 ± 0.081,0.654 ± 0.18,0.629 ± 0.41,0.996 ± 0.24,1.17 ± 0.075
Cc1c(N)nc([C@H](CC(N)=O)NC[C@H](N)C(N)=O)nc1C(=O)N[C@H](C(=O)N[C@H](C)[C@@H](O)[C@H](C)C(=O)N[C@H](C(=O)NCCc1nc(-c2nc(C(=O)NCCCNCCCCN)cs2)cs1)[C@@H](C)O)[C@@H](O[C@@H]1O[C@@H](CO)[C@@H](O)[C@H](O)[C@@H]1O[C@@H]1O[C@H](CO)[C@@H](O)[C@H](OC(N)=O)[C@@H]1O)c1c[nH]cn1,0.0474 ± 0.067,0.732 ± 0.39,0.811 ± 0.15,0.308 ± 0.022,0.762 ± 0.041,0.988 ± 0.023,0.871 ± 0.084,0.872 ± 0.13,0.622 ± 0.4,0.281 ± 0.39,0.75 ± 0.034
CC1(C)S[C@@H]2[C@H](NC(=O)[C@H](NC(=O)N3CCNC3=O)c3ccccc3)C(=O)N2[C@H]1C(=O)O,0.794 ± 0.35,0.76 ± 0.44,0.934 ± 0.038,1.06 ± 0.04,0.864 ± 0.024,0.998 ± 0.033,0.935 ± 0.03,0.579 ± 0.11,0.583 ± 0.4,0.954 ± 0.23,0.869 ± 0.089
CC[C@H](C)C[C@H](C)CCCCCCCCC(=O)N[C@H]1C[C@@H](O)[C@@H](NCCN)NC(=O)[C@@H]2[C@@H](O)CCN2C(=O)[C@H]([C@H](O)CCN)NC(=O)[C@H]([C@H](O)[C@@H](O)c2ccc(O)cc2)NC(=O)[C@@H]2C[C@@H](O)CN2C(=O)[C@H]([C@@H](C)O)NC1=O,0.131 ± 0.067,0.0208 ± 0.022,0.699 ± 0.13,0.2437 ± 0.00079,0.766 ± 0.017,1.03 ± 0.013,1.09 ± 0.022,0.522 ± 0.47,0.706 ± 0.5,1.39 ± 0.62,0.408 ± 0.013
